Reference: ChEMBL document CHEMBL1201862, “PubChem BioAssay data set” (2004)
Out of some 400,000 compounds screened, about 2,100 (0.53%) were called active. Another 14% or so got no clear call; they are omitted. No rule for the calls is given here. The list comes from a sample in which actives are over-represented; it also holds similar structures and randomly drawn compounds.

target: Ataxin-2 (Homo sapiens) (UniProt Q99700); assay: qHTS for Inhibitors of ATXN expression.; type: functional
Sequence (Q99700 whole entry): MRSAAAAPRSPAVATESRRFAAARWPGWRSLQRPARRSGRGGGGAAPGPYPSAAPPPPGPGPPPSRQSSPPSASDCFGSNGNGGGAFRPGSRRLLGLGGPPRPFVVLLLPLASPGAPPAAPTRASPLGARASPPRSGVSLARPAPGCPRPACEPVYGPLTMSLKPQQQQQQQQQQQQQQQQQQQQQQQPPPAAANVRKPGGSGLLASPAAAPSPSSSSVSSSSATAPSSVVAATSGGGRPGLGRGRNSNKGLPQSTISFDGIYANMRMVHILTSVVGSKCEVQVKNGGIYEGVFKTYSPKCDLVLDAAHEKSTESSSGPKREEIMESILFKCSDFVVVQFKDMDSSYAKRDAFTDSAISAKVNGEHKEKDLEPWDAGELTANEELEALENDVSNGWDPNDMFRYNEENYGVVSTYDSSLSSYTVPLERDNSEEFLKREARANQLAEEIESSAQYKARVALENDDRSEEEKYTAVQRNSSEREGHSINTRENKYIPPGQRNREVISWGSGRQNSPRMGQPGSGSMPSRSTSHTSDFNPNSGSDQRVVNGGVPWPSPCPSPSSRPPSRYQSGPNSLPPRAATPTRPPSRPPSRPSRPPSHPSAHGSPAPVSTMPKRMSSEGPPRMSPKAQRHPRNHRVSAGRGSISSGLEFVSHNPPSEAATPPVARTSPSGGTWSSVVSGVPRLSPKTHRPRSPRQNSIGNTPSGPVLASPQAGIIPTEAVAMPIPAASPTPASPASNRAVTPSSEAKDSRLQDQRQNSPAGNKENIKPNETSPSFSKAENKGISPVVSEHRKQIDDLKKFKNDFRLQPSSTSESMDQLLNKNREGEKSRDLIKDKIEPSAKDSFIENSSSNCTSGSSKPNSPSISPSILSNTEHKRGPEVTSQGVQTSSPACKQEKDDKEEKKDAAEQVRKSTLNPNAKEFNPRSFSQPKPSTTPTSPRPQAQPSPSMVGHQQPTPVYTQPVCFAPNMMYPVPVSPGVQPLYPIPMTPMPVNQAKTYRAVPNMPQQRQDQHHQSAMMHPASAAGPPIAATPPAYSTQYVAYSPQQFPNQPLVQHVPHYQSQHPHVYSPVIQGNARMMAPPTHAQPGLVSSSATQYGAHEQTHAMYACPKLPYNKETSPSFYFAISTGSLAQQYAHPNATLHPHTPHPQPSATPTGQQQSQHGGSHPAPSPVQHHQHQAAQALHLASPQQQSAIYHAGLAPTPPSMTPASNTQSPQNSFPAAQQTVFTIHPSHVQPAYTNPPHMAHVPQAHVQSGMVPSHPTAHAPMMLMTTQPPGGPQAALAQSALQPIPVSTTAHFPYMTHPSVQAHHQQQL

Structure (SMILES)	Potency
COc1ccc(OC)c(Nc2nc(-c3ccncc3)nc3ccccc23)c1	inactive
N#CC(C#N)=Cc1cnc(O)c(C#N)c1Nc1ccccc1	inactive
COCC(=O)N(CCN(C)C)Cc1cc2cc3c(cc2nc1Cl)OCO3	inactive
O=C(/C=C/c1cn(CC(O)CN2CCc3ccccc32)c2ccccc12)c1ccc(Br)cc1 (centres undefined)	inactive
COc1cc(/C=C2\C(=N)N3N=C(CC(=O)N4CCCCC4)SC3=NC2=O)cc(OC)c1O	inactive
O=C(C[n+]1ccccc1)NN=Cc1cc(Br)cc(Br)c1O	inactive
CCOC(=O)c1cc(C(=O)c2cc(Cl)ccc2O)coc1=N	inactive
CSc1ncc(C(=O)Nc2ccccc2Cl)c(C)n1	inactive
CCOC(=O)C(C)Sc1cnccn1 (centres undefined)	inactive
CC(C)(C)NC(=O)C(c1ccncc1)N(C(=O)C1CSC(=O)C1)c1ccccc1 (centres undefined)	inactive
COC(=O)c1ccc(N2C(c3cc(OC)cc(OC)c3)=Cc3ccc(-c4ccc(C(N)=O)cc4)cc3C2CC(=O)C2CC2)cc1 (centres undefined)	inactive
CNc1cncc(-c2ccc(S(C)(=O)=O)cc2)n1	inactive
CCCn1c(SCc2nc(-c3ccccc3C)no2)nnc1-c1ccc(Cl)cc1	39.8 µM (active)
COc1ccc(NC(=O)c2cc3c(Cl)nc4ccccc4c3s2)cc1OC	35.5 µM (active)
CCOC(=O)c1c(N)n(-c2ccc(CC)cc2)c2nc3ccccc3nc12	inactive
CCCN(CCC)CC(O)Cn1cc(/C=C/C(=O)c2ccc(Br)cc2)c2ccccc21 (centres undefined)	inactive
O=C(Nc1cccc(Cl)c1)Nc1nnc(-c2ccncc2)s1	12.6 µM (active)
Cc1ccc(-c2cc(C(=O)Nc3ccccn3)c3ccccc3n2)o1	inactive
CCOCCCn1c(=N)c(C(=O)NCCN2CCOCC2)cc2c(=O)n3cccc(C)c3nc21	inactive
O=C(NNC(=O)c1csc(-c2cccs2)n1)c1ccc(Cl)cc1	22.4 µM (active)
Cc1noc(/C=C/Nc2ccc(F)cc2F)c1[N+](=O)[O-]	inactive
CCOc1ccc(/C=C/C2=Cc3c(sc(NC(=O)CSc4n[nH]c(N)n4)c3C#N)C(C)(C)C2)cc1	39.8 µM (active)
Cc1c(O)c(CN2CCCC2)cc2c3c(c(=O)oc12)CCC3	inactive
COCCCNc1c(O)nc2cccc3c2c1-c1ccccc1C3=O	inactive
CCOC(=O)c1ccc(Nc2cnc3ccccc3n2)cc1	inactive

Structure (SMILES)	Potency
COc1cccc(CNC(=O)c2ccc(C)c(NC3=NC4CS(=O)(=O)CC4S3)c2)c1 (centres undefined)	inactive
CC[n+]1c(/C=C/c2ccc(N(C)C)cc2)ccc2ccccc21	10 µM (active)
CCCCN1C(=O)C2Cc3c([nH]c4ccccc34)CN2C1=S (centres undefined)	inactive
OC[C@@H]1[C@@H](c2ccc(Cl)cc2)C(c2cccc(Cl)c2)=NN1c1ccccc1	inactive
Cc1c(CC(=O)N2CCN(C(=O)C3COc4ccccc4O3)CC2)c(=O)oc2c(C)c(O)ccc12 (centres undefined)	inactive
Cc1cc2nc3c(=O)n(Cc4ccccc4)c(=O)[nH]c3nc2cc1N	inactive
COc1ccc(C(=O)COc2ccccc2C#N)cc1	inactive
CCOC(=O)c1cc2ccc(OC(=O)c3ccco3)cc2oc1=O	inactive
CN(CC(=O)Nc1ccc(Cl)cc1)CC(=O)N1CCc2ccccc21	inactive
O=C(Cn1ncc(Cl)c(Cl)c1=O)NC1CCCCC1	28.2 µM (active)
CNC(=O)c1ccc(NC(=O)CC2SC(N3CCCC3)=NC2=O)cc1 (centres undefined)	inactive
CCc1c(C)c2cc3c(c(C)c2oc1=O)OCN(CCc1ccccc1F)C3	inactive
CC(C)CC1C(=O)N(Cc2cn(CCC3OCCCO3)nn2)CCS(=O)(=O)N1Cc1ccc(-c2ccc(Cl)nc2)cc1 (centres undefined)	31.6 µM (active)
Cc1nc2c(OCc3ccc(OC(F)F)cc3)cccn2c1N(C)C(=O)CCC1CCCC1	39.8 µM (active)
CC(C)N1CCN(CC2COc3ccccc3O2)CC1 (centres undefined)	inactive
Cc1nc(N/N=C/c2cccc([N+](=O)[O-])c2)cc(N2CCCCC2)n1	inactive
CCCn1c(=N)c(C(=O)NCC2CCCO2)cc2c(=O)n3cccc(C)c3nc21 (centres undefined)	inactive
CN1C(=O)c2ccc(N3CCCC3)cc2C1=O	inactive
CNc1cc(C)c(C#N)c2nc3ccccc3n12	inactive
Cc1cccc(OCCCC(=O)N2CCCCCC2)c1C	inactive
COc1ccccc1CNC(=O)CN1C(=O)c2cccc(N)c2C1=O	inactive
Cn1c2ccccc2c(=O)c2ccc(Cl)cc21	inactive
CCN(CC)C(=O)[C@H]1CC(CC(=O)NCC23C[C@H]4C[C@@H](C2)C[C@@H](C3)C4)C(=O)N2CCc3c([nH]c4ccccc34)[C@]12C (some centres undefined)	39.8 µM (active)
OCCCc1nc2n(n1)C(c1cccc(Cl)c1)C=C(c1ccccc1)N2 (centres undefined)	inactive
CCCn1/c(=N\C(C)=O)c(C(=O)OCC)cc2c(=O)n3ccccc3nc21	inactive

Structure (SMILES)	Potency
COc1ccc(C(=O)N/N=C/c2cc3ccccc3nc2O)cc1	inactive
CN(C)CCNC(=O)c1cccc(-c2cnc3c(NC=O)cc(-c4cccc(F)c4)cn23)c1	31.6 µM (active)
COCCCNC(=O)c1cc2c(=O)n3cccc(C)c3nc2n(C(C)C)c1=N	inactive
C=CCSc1nc2ccccc2n2cnnc12	39.8 µM (active)
COc1ccc([N+](=O)[O-])cc1NC(=O)C(C)OC(=O)CN1C(=O)C2CC=CCC2C1=O (centres undefined)	inactive
Cc1ccccc1/C=C/c1nc(O)c2ccccc2n1	31.6 µM (active)
Cc1cc2nc3c(O)nc(S)nc3nc2cc1NC(=O)C(F)(F)F	inactive
O=C(CN1C(=O)c2ccccc2C1=O)OCCOCCNC1=NS(=O)(=O)c2ccccc21	inactive
CCOc1ccc(C(CC(=O)O)NC(=O)C(c2ccccc2)c2ccccc2)cc1OC (centres undefined)	inactive
Cn1cc(/C=N/Nc2ccccc2)c2ccccc21	inactive
CCCc1cc(NCCOCCO)n2c(nc3ccccc32)c1C#N	inactive
CCn1nc([N+](=O)[O-])c(C(C#N)c2nc3cc(C(F)(F)F)ccc3s2)c(Cl)c1=O (centres undefined)	28.2 µM (active)
COCCCNC(=O)/C(C#N)=C/c1c(N2CCN(c3ccccc3)CC2)nc2ccccn2c1=O	inactive
COc1ccc(OC)c2sc(N(CCN(C)C)C(=O)/C=C/c3cccs3)nc12	28.2 µM (active)
Cc1ccc(-c2nc(N/N=C/c3cccc([N+](=O)[O-])c3)c3ccccc3n2)cc1	39.8 µM (active)
COc1ccc(CNC(=O)C(C#N)c2nc3ccccc3nc2N2CCCC2)cc1 (centres undefined)	inactive
CC1(C)Cc2nc(Cl)c(C(N)=O)cc2CO1	inactive
Oc1ccccc1C1SC(c2ccccc2O)SC(c2ccccc2O)S1 (centres undefined)	20 µM (active)
COc1ccc(C2CC(c3ccc4ccccc4c3)=NN2C(=O)CNC2CCCCC2)cc1 (centres undefined)	39.8 µM (active)
CCc1ccc(S(=O)(=O)ON2C(=O)c3ccccc3C2=O)cc1	23.8 µM (active)
Cc1ccc(S(=O)(=O)N[C@H](C(=O)Oc2ccc3c(C(F)(F)F)cc(=O)oc3c2)c2ccccc2)cc1	inactive
Cc1cc(NS(=O)(=O)c2ccc(NC(=O)c3cc4cc(Br)ccc4oc3=O)cc2)no1	inactive
CCc1csc(CCNC(=O)C2CCC(=O)N(Cc3ccccc3F)C2)n1 (centres undefined)	inactive
COc1ccccc1N1C(=O)C2C(C(=O)c3ccccc3)=NN(c3ccccc3)C2C1=O (centres undefined)	inactive
